Measurements as given in PubChem BioAssay (NCI).
This is part of a sample that, as a whole, favours compounds with a hit. Of some 83,000 tested, about 20% had one in any assay.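 In brief: 96-well plates, 48 h treatment, single concentration, percent growth endpoint.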 The source made the active and inactive calls. The calls were made as follows: active = growth percent below 10; inactive = the rest.

Tested on: NCI-H522 lung
Test: NCI-60 one-dose screen, 48 h (100 = growth as untreated, 0 = no growth, -100 = all killed)
Details: 10 µM unless noted

Row | Compound | growth
1 | CCCC1CCCCN1C(=O)OCC(C)C (configuration not stated) | 99.4% (inactive)
2 | O=S(=O)(NCCNc1cc(-c2cn(-c3ccccc3)nc2-c2cccc(O)c2)ccn1)c1cccc(F)c1 | 26.7% (inactive)
3 | Cc1cccc(C)c1NC(=O)CSC(=S)N1CCCCC1 | 92% (inactive)
4 | O=C(/C=C/c1cccc(O)c1)c1ccccc1O | -37.3% (active)
5 | O=C(NO)c1ccc(Cn2c(=O)n(CCc3ccc(O)cc3)c(=O)c3ccccc32)cc1 | 7.74% (active)
6 | COc1ccc(O)c(-c2cc(-c3ccc(Cl)cc3)c(C#N)c(=O)[nH]2)c1 | 36.8% (inactive)
7 | CCC(=O)c1c(C)[nH]c(C)c1C | 56.2% (inactive)
8 | COc1cc(-c2cc3ncccc3c3nc(OCCN(C)C)c4cccnc4c23)cc(OC)c1OC | 7.46% (active)
9 | O=C(/C=C/c1cccc2ccccc12)Nc1ncc(Cc2ccccc2)s1 | 34.5% (inactive)
10 | CC(C)/C=C/CC[C@](C)(O)[C@H]1CC[C@]2(C)[C@@H]1CC[C@@H]1[C@@]3(C)C/C(=C/c4cccc(C(F)(F)F)c4)C(=O)C(C)(C)[C@@H]3CC[C@]12C | 96.2% (inactive)
11 | O=C(NCN1C(=O)c2cccc3cccc(c23)C1=O)N1CCC(Cc2ccccc2)CC1 | 77.9% (inactive)
12 | COc1cnc2c(c1)C(=O)c1c-2n(CCCNCCN2CCOCC2)c(=O)c2cc([N+](=O)[O-])ccc12 | -19.9% (active)
13 | CCCCCCCC(=O)SCC/C=C/[C@@H]1CC(=O)NCc2cccc(n2)CN(Cc2ccc3ccccc3c2)CC(=O)N[C@@H](C(C)C)C(=O)O1 | 66.1% (inactive)
14 | Fc1ccc2nc(-c3cc(-c4ccc5c(c4)OCO5)n[nH]3)[nH]c2c1 | 33.7% (inactive)
15 | Cn1cc(-c2nc(-c3cn(C)c4ncccc34)cs2)c2cc(F)ccc21 | -0.482% (active)
16 | NCCn1cc(-c2nc(-c3c[nH]c4ncccc34)cs2)c2ccccc21 | 90.4% (inactive)
17 | COc1ccc(-c2cc(-c3c(C)oc4cc5occc5c(OC)c4c3=O)nc(N)c2C#N)cc1OC | 47.1% (inactive)
18 | CN(C)c1ccc(N)c2ccccc12 | 80.1% (inactive)
19 | CN(C)CCCCC(C(=O)CBr)(c1ccccc1)c1ccccc1 | -90% (active)
20 | O=C1Nc2ccccc2/C1=C/c1cn(CCCn2c3ccccc3c(=O)c3ccccc32)c2ccccc12 | 77.5% (inactive)
21 | C=C(C)[C@@H]1CC[C@]2(C=NCCCNCCCCNCCCN)CC[C@]3(C)[C@H](CC[C@@H]4[C@@]5(C)CCCNC(C)(C)[C@@H]5CC[C@]43C)[C@@H]12 | 99.6% (inactive)
22 | CCCCn1c(-c2ccc(O)cc2)cn2c3c(=O)[nH]c(=O)n(C)c3nc12 | 30.9% (inactive)
23 | Cc1nn(-c2ccc(Br)cc2)c2nc3[nH]c(=O)[nH]c(=O)c3nc12 | 98.1% (inactive)
24 | Cc1cc2nc3c4cc(N)ccc4n(CCN(C)C)c3nc2cc1C | 13.2% (inactive)
25 | COc1ccc(-c2nc3c(c(C)nn3-c3ccc(F)cc3)c(=O)[nH]2)cc1 | 81.3% (inactive)

Tested on: A549/ATCC NSCLC
Test: as above
Details: 10 µM unless noted

Row | Compound | growth
26 | C=C1C(=O)O[C@H]2[C@H]1CC/C(COC(=O)NCCc1c[nH]c3ccccc13)=C\CC[C@@]1(C)O[C@@H]21 | 66.9% (inactive)
27 | C/C(=N\Nc1cc(C)c2ccccc2n1)c1ccccn1 | -0.781% (active)
28 | COC(=O)CNc1nc(N(C)O)nc(N(C)O)n1 | 46.5% (inactive)
29 | Cc1ccc(-c2nc([P+](c3ccccc3)(c3ccccc3)c3ccccc3)c(N3C[C@H]4C[C@H](C3)c3cccc(=O)n3C4)o2)cc1 | 99.1% (inactive)
30 | COC(=O)[C@]12CC[C@@H](C)[C@H](C)[C@@H]1C1=CC[C@@H]3[C@@]4(C)CC(=O)[C@H](OC(=O)c5ccco5)[C@@]5(C)COC(=C45)C[C@@]3(C)[C@]1(C)CC2 | 25% (inactive)
31 | COc1ccc(/C=C/C(=O)NCC(C)O)cc1 (configuration not stated) | 83.2% (inactive)
32 | Cc1nn(-c2ccc(Cl)cc2)c(=O)n1CCn1cnc2ccccc21 | 106% (inactive)
33 | CN1CCN(CCOc2ccc(-c3cnc4c(-c5ccccc5F)cnn4c3)cc2)CC1 | 22.4% (inactive)
34 | O=C(NO)c1ccc(Cn2c(=O)n(-c3ccccc3)c(=O)c3ccccc32)cc1 | 37.7% (inactive)
35 | COc1cccc2c1C(=O)c1c(O)c3c(c(O)c1C2=O)C[C@@](O)(C(=O)CO)C[C@@H]3OC1C[C@H](N)[C@H](O)[C@H](C)O1 (some centres not stated) | 8.81% (active)
36 | CCC(CC)C(=O)OC(C)COc1ccc(C(C)(C)C)cc1 (configuration not stated) | 69.2% (inactive)
37 | Nc1ccc(Cl)cn1 | 87.7% (inactive)
38 | CN1CCN(CCOc2ccc(-c3cnc4c(-c5cccc(F)c5)cnn4c3)cc2)CC1 | 49.4% (inactive)
39 | CCCC1CCCCN1C(=O)OCC(C)C (configuration not stated) | 104% (inactive)
40 | O=S(=O)(NCCNc1cc(-c2cn(-c3ccccc3)nc2-c2cccc(O)c2)ccn1)c1cccc(F)c1 | 42.4% (inactive)
41 | Cc1cccc(C)c1NC(=O)CSC(=S)N1CCCCC1 | 101% (inactive)
42 | O=C(/C=C/c1cccc(O)c1)c1ccccc1O | 96.6% (inactive)
43 | O=C(NO)c1ccc(Cn2c(=O)n(CCc3ccc(O)cc3)c(=O)c3ccccc32)cc1 | 84.2% (inactive)
44 | COc1ccc(O)c(-c2cc(-c3ccc(Cl)cc3)c(C#N)c(=O)[nH]2)c1 | 86.7% (inactive)

Row | Compound | growth
45 | CCC(=O)c1c(C)[nH]c(C)c1C | 86.2% (inactive)
46 | COc1cc(-c2cc3ncccc3c3nc(OCCN(C)C)c4cccnc4c23)cc(OC)c1OC | -37.7% (active)
47 | O=C(/C=C/c1cccc2ccccc12)Nc1ncc(Cc2ccccc2)s1 | 19.5% (inactive)
48 | CC(C)/C=C/CC[C@](C)(O)[C@H]1CC[C@]2(C)[C@@H]1CC[C@@H]1[C@@]3(C)C/C(=C/c4cccc(C(F)(F)F)c4)C(=O)C(C)(C)[C@@H]3CC[C@]12C | 85% (inactive)
49 | COc1cnc2c(c1)C(=O)c1c-2n(CCCNCCN2CCOCC2)c(=O)c2cc([N+](=O)[O-])ccc12 | -72.1% (active)
50 | CCCCCCCC(=O)SCC/C=C/[C@@H]1CC(=O)NCc2cccc(n2)CN(Cc2ccc3ccccc3c2)CC(=O)N[C@@H](C(C)C)C(=O)O1 | 35.3% (inactive)
51 | Fc1ccc2nc(-c3cc(-c4ccc5c(c4)OCO5)n[nH]3)[nH]c2c1 | 60.1% (inactive)
52 | Cn1cc(-c2nc(-c3cn(C)c4ncccc34)cs2)c2cc(F)ccc21 | 38.1% (inactive)
53 | NCCn1cc(-c2nc(-c3c[nH]c4ncccc34)cs2)c2ccccc21 | 76.8% (inactive)
54 | COc1ccc(-c2cc(-c3c(C)oc4cc5occc5c(OC)c4c3=O)nc(N)c2C#N)cc1OC | 57.2% (inactive)
55 | CN(C)c1ccc(N)c2ccccc12 | 49.5% (inactive)
56 | CN(C)CCCCC(C(=O)CBr)(c1ccccc1)c1ccccc1 | 49.7% (inactive)
57 | O=C1Nc2ccccc2/C1=C/c1cn(CCCn2c3ccccc3c(=O)c3ccccc32)c2ccccc12 | 96.5% (inactive)
58 | C=C(C)[C@@H]1CC[C@]2(C=NCCCNCCCCNCCCN)CC[C@]3(C)[C@H](CC[C@@H]4[C@@]5(C)CCCNC(C)(C)[C@@H]5CC[C@]43C)[C@@H]12 | 88.8% (inactive)
59 | CCCCn1c(-c2ccc(O)cc2)cn2c3c(=O)[nH]c(=O)n(C)c3nc12 | 75% (inactive)
60 | Cc1nn(-c2ccc(Br)cc2)c2nc3[nH]c(=O)[nH]c(=O)c3nc12 | 102% (inactive)
61 | Cc1cc2nc3c4cc(N)ccc4n(CCN(C)C)c3nc2cc1C | 5.34% (active)
62 | COc1ccc(-c2nc3c(c(C)nn3-c3ccc(F)cc3)c(=O)[nH]2)cc1 | 45.9% (inactive)
